As a reminder, the inhibition is the relative decrease from the control value, in per cent.

These results are taken from PubChem BioAssay.

Assay [1] is described as follows: rapamycin-like changes in RPL19A-GFP expression – cell-based, S. cerevisiae, multiplex flow cytometry, primary screen (AID 1862).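 Also: lower values mimic rapamycin by blocking the RPL19A rise seen in DMSO cells.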 To be noted: S. cerevisiae RPL19A-GFP strain, flow cytometry fluorescence, 3 h; at 10 µM; stronger effect = lower value. (In flow cytometry, cells or beads pass a laser one at a time.)
The nature of assay [2]: TOR pathway GLN3 branch reporter MEP2-GFP changes – S. cerevisiae, multiplex flow cytometry, primary screen (AID 1867;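 active = GFP response, as percent of the DMSO control, above the screen-wide mean plus 3 SD, about 139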;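 also: median GFP channel fluorescence of barcode-gated MEP2-GFP cells measured by flow cytometry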). To be noted: S. cerevisiae MEP2-GFP strain, 3 h, at 10 µM, stronger effect = higher value, 100% means same as DMSO wells.
The nature of assay [3]: TOR pathway RTG branch CIT2 reporter changes – S. cerevisiae, GFP fusion, multiplex flow cytometry, primary screen (AID 1870;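 active = percent response above a set limit, the screen-wide mean plus 3 SD, cut at about 130% in these data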;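 also: barcoded CIT2-GFP strain pooled with four other GFP strains with rapamycin as positive control; median GFP fluorescence per well over plate mean of DMSO wells so 100% = DMSO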). To be noted: S. cerevisiae CIT2-GFP expression, 3 h, at 10 µM, stronger effect = higher value.
The nature of assay [4]: TOR pathway LAP4-GFP level changes – S. cerevisiae, multiplex flow cytometry, primary screen (AID 1873;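 active = GFP signal, as percent of the solvent control, above the screen mean plus 3 SD, about 149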). To be noted: S. cerevisiae LAP4-GFP expression, 3 h, at 10 µM, stronger effect = higher value.
Assay [5] can be described thus: yeast AGP1-GFP level changes, GLN3 branch – cell-based, multiplex flow cytometry, S. cerevisiae, primary screen (AID 1887;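 active = GFP signal above the screen-wide mean plus 3 SD, that is over about 124.5% of the solvent control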;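 also: AGP1-GFP fusion strain of S. cerevisiae within a five-strain barcoded multiplex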). The settings on record: 3 h, at 10 µM, stronger effect = higher value.
Assay [6] is described as follows: reduced mouse 2C T cell binding to pMHC/ICAM-1 vesicles – MLPCN validation set, flow cytometry, LFA-1/ICAM-1 modulator project, pilot screen (AID 2523;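 active = response below a set limit, under 55% cells CD8-positive and vesicle-bound, and CD8 cells' 90th-percentile brightness under 279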;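 as to vesicle binding response: mean PE anti-B7-1 fluorescence of CD8+ cells relative to row control; 100% = QL9-loaded vesicles with DMSO vehicle in the same plate row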). The settings on record: 2C mouse CD8+ T cells, at 7 µM, stronger effect = lower value; double positive events: measured here: CD8+/vesicle+ event percentage.
Assay [7] has as its target Integrin beta-1 (Homo sapiens) + Integrin alpha-4 (Homo sapiens) (UniProt P13612+P05556). Briefly: alpha4beta1 integrin LIBS antibody binding reduction – U937 cells, HUTS-21 mAb, flow cytometry, validation set, VLA-4 allosteric modulator project, pilot screen (AID 2674;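 active = inhibition above 50%, about 3 SD of the validation set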;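 also: antibody binding induced by the VLA-4 ligand LDV present at three times its Kd; 0% = LDV ligand with antibody and no compound and 100% = antibody without LDV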). To be noted: HUTS-21 LIBS mAb binding, at 6.7 µM, stronger effect = higher value, binding induced by LDV ligand.

Assay [8] is described as follows: calorie-restriction mimetic ROS inhibitors, yeast – validation compound set, pilot screen (AID 2706;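 active = superoxide response below 65% of plate, a cut near 3 SD across the whole screen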;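 also: yeast exposed to compound for one week at 30 degrees C before staining; 100% = mean of all compound wells on the same plate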). To be noted: S. cerevisiae aging, superoxide DHE fluorescence; at 10 µM; stronger effect = lower value.
The target of assay [9] is Beta-adrenergic receptor kinase 1 (Homo sapiens) (UniProt P25098). The assay can be described thus: GRK2 binders displacing RNA aptamer, biochemical, validation, human GRK2, bead flow cytometry (AID 488806;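 active = aptamer binding inhibition above 30%, about 3 SD of noise from non-fluorescent compounds; inactive = inhibition at or below 30%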). The settings on record: bead-bound GRK2, FAM-aptamer displacement, at 10 µM, stronger effect = higher value.
Sequence of Beta-adrenergic receptor kinase 1 (Homo sapiens) (P25098 whole entry, looked up): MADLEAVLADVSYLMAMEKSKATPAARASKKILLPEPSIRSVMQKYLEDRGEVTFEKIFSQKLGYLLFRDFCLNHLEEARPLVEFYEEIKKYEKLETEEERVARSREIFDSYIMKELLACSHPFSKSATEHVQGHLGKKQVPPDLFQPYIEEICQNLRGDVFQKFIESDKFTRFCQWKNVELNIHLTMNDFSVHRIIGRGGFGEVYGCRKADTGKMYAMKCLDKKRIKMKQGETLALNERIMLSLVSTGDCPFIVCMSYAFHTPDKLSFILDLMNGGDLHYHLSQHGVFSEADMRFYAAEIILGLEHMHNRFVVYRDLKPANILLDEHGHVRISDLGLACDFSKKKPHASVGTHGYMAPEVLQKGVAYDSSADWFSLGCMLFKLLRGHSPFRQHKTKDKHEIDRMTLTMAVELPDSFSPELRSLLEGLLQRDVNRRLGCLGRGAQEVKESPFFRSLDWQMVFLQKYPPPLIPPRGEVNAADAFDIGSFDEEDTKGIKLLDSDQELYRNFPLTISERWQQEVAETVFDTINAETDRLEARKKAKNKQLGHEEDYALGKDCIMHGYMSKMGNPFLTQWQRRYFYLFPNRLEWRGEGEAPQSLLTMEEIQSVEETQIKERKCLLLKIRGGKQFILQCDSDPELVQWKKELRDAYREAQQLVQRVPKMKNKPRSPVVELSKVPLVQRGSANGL
Assay [10] concerns the target Beta-2 adrenergic receptor (Homo sapiens) (UniProt P07550). Briefly: agonist-induced loss of surface beta2AR – cell-based, FAP fluorogen, flow cytometry, validation set, pilot screen (AID 504459;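 active = percent response above 42, roughly 3 SD of non-fluorescent test compounds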;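 also: agonist-driven loss of surface beta2AR via internalization measured by FAP dye flow cytometry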). To be noted: Am2.2-beta2AR cells, at 10 µM, stronger effect = higher value.
Assay [11] has as its target AP-2 complex subunit beta (Homo sapiens) (UniProt P63010). Briefly: beta-arrestin/AP2 interaction blockers – biochemical, validation set, GST-AP2 beads, flow cytometry, pilot screen (AID 504541;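 active = inhibition above 54%, about 3 SD of non-fluorescent compounds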;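 also: AP2 carries R879A mutation and is captured from E. coli lysate; bead-bound FITC arrestin peptide fluorescence measuring arrestin peptide binding to AP2; 0% = DMSO wells and 100% = excess unlabeled arrestin peptide control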). The settings on record: FITC arrestin peptide, at 10 µM, stronger effect = higher value, AP2 beta2 appendage fragment, R879A mutant.
Assay [12] is described as follows: cytosolic pH regulators acting via V-ATPase – S. cerevisiae, pHLuorin, HTS validation (AID 504600; in the data active = response above about 15%;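 also: plate controls were DMSO for no effect and reference compound for full effect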). The settings on record: V-ATPase proton transport, at 10 µM, stronger effect = higher value.
The subject of assay [13] is anti-desmoglein-3 scFv antibody binding to human DSG3. The assay can be described thus: blockers of pathogenic pemphigus antibody–desmoglein-3 binding – biochemical, validation compound set, bead-based, flow cytometry, pilot screen (AID 588368;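 active = binding below the plate cutoff, the plate median minus 3 SD, with a reading above zero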;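 also: signal is the median channel fluorescence of bead-bound GFP antibody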). To be noted: Protein G beads, DSG3-Fc, scFv-GFP binding, at 10 µM, stronger effect = lower value.
Assay [14] is described as follows: Nile Red efflux blockade in pump-expressing yeast – validation compound set, multiplex, phenotypic, pilot screen (AID 588506;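 active = efflux inhibition above 0.42, the validation set average plus 4 SD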;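 also: Nile Red retained in cells so higher fluorescence means more efflux inhibition; 0 = negative control wells and 1 = enniatin B 25 µM full block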). To be noted: S. cerevisiae pump-expressing triplex, Nile Red efflux flow cytometry; at 10 µM; stronger effect = higher value; the pumps come from Candida albicans.
The target of assay [15] is ATP-binding cassette sub-family B member 6 (Homo sapiens) (UniProt Q9NP58). Briefly: blockers of ABCB6-driven porphyrin uptake – K562-ABCB6 cells, flow cytometry, validation set, pilot screen (AID 588550;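 active = inhibition above the screen-wide mean plus 3 SD, about 51%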;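 also: 0% = DMSO wells and 100% = benzethonium chloride 70 µM positive control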). The settings on record: K562-ABCB6 porphyrin accumulation, 1 h, at 10 µM, stronger effect = higher value.
Sequence of ATP-binding cassette sub-family B member 6 (Homo sapiens) (Q9NP58 whole entry, looked up): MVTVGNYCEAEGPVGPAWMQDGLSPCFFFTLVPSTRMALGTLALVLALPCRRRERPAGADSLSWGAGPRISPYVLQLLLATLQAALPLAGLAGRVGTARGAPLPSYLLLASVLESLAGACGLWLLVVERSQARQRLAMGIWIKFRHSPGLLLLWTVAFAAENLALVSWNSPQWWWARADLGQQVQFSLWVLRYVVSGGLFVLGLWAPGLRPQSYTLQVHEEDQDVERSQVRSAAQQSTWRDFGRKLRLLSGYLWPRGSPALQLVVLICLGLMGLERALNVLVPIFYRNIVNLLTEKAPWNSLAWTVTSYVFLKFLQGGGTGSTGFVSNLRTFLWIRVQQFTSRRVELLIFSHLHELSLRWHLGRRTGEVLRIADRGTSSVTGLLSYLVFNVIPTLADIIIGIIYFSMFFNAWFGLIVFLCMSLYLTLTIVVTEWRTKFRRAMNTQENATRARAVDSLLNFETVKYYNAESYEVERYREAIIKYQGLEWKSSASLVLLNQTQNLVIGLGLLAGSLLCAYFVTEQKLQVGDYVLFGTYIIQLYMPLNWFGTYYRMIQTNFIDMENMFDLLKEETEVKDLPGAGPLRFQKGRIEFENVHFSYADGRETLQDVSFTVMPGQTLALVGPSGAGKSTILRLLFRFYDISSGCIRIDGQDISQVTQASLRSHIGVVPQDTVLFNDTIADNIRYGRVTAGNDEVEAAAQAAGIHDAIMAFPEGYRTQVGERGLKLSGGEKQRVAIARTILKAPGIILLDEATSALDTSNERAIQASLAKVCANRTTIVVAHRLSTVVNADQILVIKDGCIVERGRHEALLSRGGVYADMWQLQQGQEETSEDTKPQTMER
A short description of assay [16]: AML differentiation inducers, ER-HoxA9 marrow cells – cell-based, GFP/MAC1 double positive, flow cytometry, validation set, primary screen (AID 588685;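 active = differentiation response of at least 50%, scaled between solvent and reference control, from cells with both markers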;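 also: compound exposure lasts four days before antibody staining and flow analysis; 0% = DMSO wells and 100% = 5 µM fulvestrant positive control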). To be noted: stronger effect = higher value, normalized: vehicle 0, fulvestrant 100.

The structures appear in SMILES notation. Records with an inconclusive call do not appear. The source made the active and inactive calls. Rule as the data show it, unless noted: active = percent of DMSO control GFP below about 86%; inactive = the rest, inconclusive results apart.

Sequence of Integrin beta-1 (Homo sapiens) + Integrin alpha-4 (Homo sapiens) (P05556 whole entry, looked up): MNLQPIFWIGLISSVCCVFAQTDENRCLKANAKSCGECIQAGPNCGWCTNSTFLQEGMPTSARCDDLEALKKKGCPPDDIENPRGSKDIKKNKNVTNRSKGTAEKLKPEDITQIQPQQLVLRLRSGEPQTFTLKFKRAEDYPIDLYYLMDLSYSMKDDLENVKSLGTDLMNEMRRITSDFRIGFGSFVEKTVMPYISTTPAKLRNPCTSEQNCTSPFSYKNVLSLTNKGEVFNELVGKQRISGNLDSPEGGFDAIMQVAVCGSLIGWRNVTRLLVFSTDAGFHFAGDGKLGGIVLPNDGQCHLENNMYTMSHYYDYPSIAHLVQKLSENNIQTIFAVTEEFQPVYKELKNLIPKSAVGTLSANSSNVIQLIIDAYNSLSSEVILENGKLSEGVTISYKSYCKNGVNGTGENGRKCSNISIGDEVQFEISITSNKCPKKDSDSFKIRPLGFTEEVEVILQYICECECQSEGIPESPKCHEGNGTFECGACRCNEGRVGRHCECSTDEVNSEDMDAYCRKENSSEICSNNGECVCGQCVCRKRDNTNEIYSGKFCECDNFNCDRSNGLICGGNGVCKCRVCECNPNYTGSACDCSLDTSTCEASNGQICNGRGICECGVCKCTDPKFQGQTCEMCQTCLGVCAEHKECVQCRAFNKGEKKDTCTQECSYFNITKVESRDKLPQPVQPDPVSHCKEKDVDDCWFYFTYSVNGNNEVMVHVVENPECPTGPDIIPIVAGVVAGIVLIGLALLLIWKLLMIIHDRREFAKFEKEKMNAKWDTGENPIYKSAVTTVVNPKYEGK
Sequence of Integrin beta-1 (Homo sapiens) + Integrin alpha-4 (Homo sapiens) (P13612 whole entry, looked up): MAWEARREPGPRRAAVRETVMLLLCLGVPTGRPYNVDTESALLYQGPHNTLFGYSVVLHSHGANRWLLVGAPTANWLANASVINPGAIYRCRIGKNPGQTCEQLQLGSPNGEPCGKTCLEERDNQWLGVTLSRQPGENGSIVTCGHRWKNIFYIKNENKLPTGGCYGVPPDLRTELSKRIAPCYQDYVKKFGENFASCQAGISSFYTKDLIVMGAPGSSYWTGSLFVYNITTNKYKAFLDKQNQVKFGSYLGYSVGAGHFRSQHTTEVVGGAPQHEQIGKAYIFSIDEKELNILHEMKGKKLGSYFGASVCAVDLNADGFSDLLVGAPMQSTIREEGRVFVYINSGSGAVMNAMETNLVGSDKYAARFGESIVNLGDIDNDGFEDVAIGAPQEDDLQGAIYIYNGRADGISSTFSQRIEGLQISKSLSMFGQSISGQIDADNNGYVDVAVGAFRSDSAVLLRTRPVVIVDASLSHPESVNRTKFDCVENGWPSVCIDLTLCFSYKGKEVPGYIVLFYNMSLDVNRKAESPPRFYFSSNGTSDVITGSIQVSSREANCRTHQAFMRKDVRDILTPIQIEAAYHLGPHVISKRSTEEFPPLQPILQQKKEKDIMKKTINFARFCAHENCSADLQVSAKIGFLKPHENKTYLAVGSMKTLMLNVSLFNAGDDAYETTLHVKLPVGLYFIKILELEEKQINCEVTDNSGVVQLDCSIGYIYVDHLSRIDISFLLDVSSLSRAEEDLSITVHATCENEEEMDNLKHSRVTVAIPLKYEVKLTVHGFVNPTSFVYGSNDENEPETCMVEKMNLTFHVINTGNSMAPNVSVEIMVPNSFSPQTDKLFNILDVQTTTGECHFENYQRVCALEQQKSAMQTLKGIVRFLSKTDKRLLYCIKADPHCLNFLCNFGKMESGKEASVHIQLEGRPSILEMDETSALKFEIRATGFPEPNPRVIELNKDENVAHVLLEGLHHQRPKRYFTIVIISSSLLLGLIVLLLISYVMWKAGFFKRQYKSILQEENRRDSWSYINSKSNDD
Sequence of Beta-2 adrenergic receptor (Homo sapiens) (P07550 whole entry, looked up): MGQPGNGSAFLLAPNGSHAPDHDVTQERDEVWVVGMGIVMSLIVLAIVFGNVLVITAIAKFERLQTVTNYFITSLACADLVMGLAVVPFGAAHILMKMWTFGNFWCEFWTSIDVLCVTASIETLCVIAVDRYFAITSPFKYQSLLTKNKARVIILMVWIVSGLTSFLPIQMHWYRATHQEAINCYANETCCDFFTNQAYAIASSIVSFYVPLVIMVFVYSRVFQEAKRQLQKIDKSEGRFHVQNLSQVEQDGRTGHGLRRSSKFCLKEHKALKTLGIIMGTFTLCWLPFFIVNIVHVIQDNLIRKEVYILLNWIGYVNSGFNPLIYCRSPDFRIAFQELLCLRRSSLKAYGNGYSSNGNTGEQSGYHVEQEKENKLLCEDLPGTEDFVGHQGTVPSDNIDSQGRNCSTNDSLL
Sequence of AP-2 complex subunit beta (Homo sapiens) (P63010 whole entry, looked up, the tested form may be a part, one chain of several): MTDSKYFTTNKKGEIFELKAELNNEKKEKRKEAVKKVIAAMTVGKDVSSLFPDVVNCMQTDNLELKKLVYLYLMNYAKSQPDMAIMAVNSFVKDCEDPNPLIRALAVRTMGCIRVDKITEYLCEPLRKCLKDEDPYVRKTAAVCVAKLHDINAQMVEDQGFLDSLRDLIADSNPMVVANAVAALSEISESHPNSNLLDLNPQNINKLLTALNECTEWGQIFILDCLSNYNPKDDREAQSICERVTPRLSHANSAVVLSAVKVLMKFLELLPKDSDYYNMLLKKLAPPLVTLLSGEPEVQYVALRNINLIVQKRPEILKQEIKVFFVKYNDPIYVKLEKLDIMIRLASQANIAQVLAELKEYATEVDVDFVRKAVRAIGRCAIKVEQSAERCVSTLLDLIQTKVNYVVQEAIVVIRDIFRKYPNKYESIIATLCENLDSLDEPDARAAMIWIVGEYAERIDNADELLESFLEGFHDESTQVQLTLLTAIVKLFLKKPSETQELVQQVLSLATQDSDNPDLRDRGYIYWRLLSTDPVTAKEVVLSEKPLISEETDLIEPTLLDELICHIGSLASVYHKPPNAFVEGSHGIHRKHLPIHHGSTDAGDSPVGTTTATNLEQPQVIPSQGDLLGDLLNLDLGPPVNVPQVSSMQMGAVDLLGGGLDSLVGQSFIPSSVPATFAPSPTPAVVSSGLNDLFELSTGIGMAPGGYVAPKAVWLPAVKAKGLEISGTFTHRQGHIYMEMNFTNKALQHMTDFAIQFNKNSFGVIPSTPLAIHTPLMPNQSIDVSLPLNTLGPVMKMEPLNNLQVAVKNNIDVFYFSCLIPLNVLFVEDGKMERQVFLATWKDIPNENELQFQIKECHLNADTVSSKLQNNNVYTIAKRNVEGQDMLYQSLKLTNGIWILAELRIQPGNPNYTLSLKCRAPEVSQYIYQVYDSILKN

On to `CC(=O)Nc1c(I)c(NC(C)=O)c(I)c(C(=O)O)c1I`, for which the percent of DMSO control GFP in assay [1] is 89.3% (inactive). Also, the GFP response vs DMSO in [2] is 123% (inactive); in [4], 78.1% (inactive). Besides, in assay [3], the percent response of DMSO control is 104% (inactive). Also, in [5], the GFP response, % of DMSO is 94% (inactive). In assay [6], this compound yielded a double positive events of 58.9%. The vesicle binding response in assay [6] is 171% (inactive). The inhibition was 10.3% (inactive) in assay [7], 2.48% (inactive) in [11] and 9% (inactive) in assay [15]. Further, the superoxide response (% of plate) in [8] was 103% (inactive). In addition, in [9], the aptamer binding inhibition is -1% (inactive). Further, the response in assay [10] was -8.3% (inactive); in [12] it was 1.06% (inactive). Moreover, the binding (% of control) in assay [13] is 95% (inactive). Besides, the efflux inhibition (fraction of control) in [14] was 0.12 (inactive). Also, the differentiation response in assay [16] is 2.46% (inactive).
`O=C(Nc1cccc(C(=O)O)c1)/C(=C\c1ccccc1)NC(=O)c1ccccc1`: in assay [1], the percent of DMSO control GFP was 105% (inactive). For the same compound, the GFP response vs DMSO in assay [2] is 98.3% (inactive); in assay [4] it was 84.8% (inactive). Also, the percent response of DMSO control in assay [3] was 106% (inactive). Also, the GFP response, % of DMSO in [5] is 100% (inactive). The compound further yielded a double positive events in assay [6] of 58.1%. Also, the vesicle binding response in assay [6] is 150% (inactive). In addition, the inhibition was -1.49% (inactive) in assay [7], 0.49% (inactive) in assay [11] and 15% (inactive) in assay [15]. The superoxide response (% of plate) in assay [8] is 95.7% (inactive). Besides, in assay [9], the aptamer binding inhibition was 5% (inactive). The response is -3.48% (inactive) in [10] and 0.44% (inactive) in assay [12]. Further, the binding (% of control) in assay [13] is 99% (inactive). In addition, in assay [14], the efflux inhibition (fraction of control) is 0.14 (inactive). Further, the differentiation response in assay [16] is 11% (inactive).
For the compound `Cc1ccc(/C(=C\CN2CCCC2)c2ccccn2)cc1`, the percent of DMSO control GFP in assay [1] was 107% (inactive). For the same compound, the GFP response vs DMSO in assay [2] was 104% (inactive); in assay [4], 88.2% (inactive). In assay [3], the percent response of DMSO control is 108% (inactive). For the same compound, the GFP response, % of DMSO in assay [5] is 100% (inactive). In assay [6], this compound showed a double positive events of 57.7%. Further, the vesicle binding response in assay [6] is 146% (inactive). Further, the inhibition in assay [7] is 12.3% (inactive); in assay [11], -9.23% (inactive); in [15] it was -16% (inactive). The superoxide response (% of plate) in assay [8] was 106% (inactive). Further, the aptamer binding inhibition in assay [9] is 1% (inactive). Further, the response in [10] was 7.2% (inactive); in [12] it was 0.97% (inactive). Moreover, the binding (% of control) in [13] was 108% (inactive). Further, the efflux inhibition (fraction of control) in assay [14] was 0.01 (inactive). The differentiation response in [16] is -19.2% (inactive).
Consider `Cc1nc2ccccc2n1CC(=O)NC1CCCC1`, for which the percent of DMSO control GFP in [1] was 101% (inactive). Besides, the GFP response vs DMSO in assay [2] was 95.6% (inactive); in assay [4], 92.6% (inactive). Besides, the percent response of DMSO control in assay [3] is 109% (inactive). In addition, the GFP response, % of DMSO in assay [5] was 105% (inactive). Besides, in [6], the double positive events is 60.6%. Moreover, in assay [6], the vesicle binding response is 118% (inactive). Also, the results for the inhibition in assay [7], in [11] and in [15] were -2.43% (inactive), -5.83% (inactive) and -2% (inactive), respectively. Further, in assay [8], the superoxide response (% of plate) is 84.9% (inactive). Further, the aptamer binding inhibition in assay [9] was -2% (inactive). The figures for the response in [10] and in [12] were 7.07% (inactive) and 0.83% (inactive), respectively. For the same compound, the binding (% of control) in [13] was 105% (inactive). Also, the efflux inhibition (fraction of control) in assay [14] was 0.115 (inactive). For the same compound, the differentiation response in [16] is -8.96% (inactive).
As to `CC(C)(C)C(=O)NCCCNc1ccc([N+](=O)[O-])cc1`, the percent of DMSO control GFP in [1] is 103% (inactive). In addition, the figures for the GFP response vs DMSO in [2] and in [4] were 123% (inactive) and 95.2% (inactive), respectively. Moreover, the percent response of DMSO control in assay [3] was 93.9% (inactive). Further, in [5], the GFP response, % of DMSO was 104% (inactive). Further, the double positive events in assay [6] is 67.3%. In assay [6], the vesicle binding response is 295% (inactive). In addition, the figures for the inhibition in assay [7], in assay [11] and in assay [15] were 5.49% (inactive), 22% (inactive) and 15% (inactive), respectively. Further, in assay [8], the superoxide response (% of plate) was 86% (inactive). Moreover, the aptamer binding inhibition in assay [9] is -1% (inactive). Also, the response is -6.07% (inactive) in assay [10] and 1.78% (inactive) in assay [12]. In addition, the binding (% of control) in assay [13] was 110% (inactive). Besides, the efflux inhibition (fraction of control) in [14] is -0.06 (inactive). For the same compound, the differentiation response in [16] was 12.3% (inactive).
